The list is not random: actives were taken first. Their share in the collection is about 9.5%.
SARS PLP yeast = inhibitors of SARS-CoV papain-like protease in yeast; AID 485353; S. cerevisiae expressing SARS-CoV PLpro, growth rescue; Potency, µM (series often up to 32.9 µM), most hits filed as activators; actives 0.19% (n = 330,000); also: nearly all actives have a fitted effect of over 55% in size
RE007 growth inh = less growth of the S. pombe RE007 Vpr strain | Potency, µM (series often up to 92.2 µM), most hits filed as inhibitors | S. pombe RE007 Vpr strain, BacTiter-Glo ATP luminescence, 24 h | AID 651644 | actives 0.21% (n = 360,000); active = well fitted falling curve with a large enough effect; inconclusive = small, poorly fitted or top-dose-only effect; inactive = no such curve, though single readings can be large or run the other way; also: nearly all actives have a fitted effect of over 50% in size
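Fission yeast RE007 carrying one integrated HIV-1 vpr copy, seeded at OD 0.01 in PMG+AL medium with 23 nL pinned compound. Grown 24 h at 30 degrees; viability read by BacTiter-Glo luminescence after 5 min.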
Pf growth 96h = inhibits malaria parasite growth, 96 h; P. falciparum luciferase reporter growth, 96 h; Potency, µM (titrated, usually from 28.7 µM), actives largely listed as inhibitors; actives 6.9% (n = 320,000); active = well fitted inhibition curve with a large enough effect; inconclusive = small, poorly fitted or top-dose-only effect, or another doubt; inactive = no such curve, though single readings can be large or run the other way
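Compounds incubated with erythrocytes infected by luciferase-expressing P. falciparum (2% hematocrit, 0.05% parasitemia final) for 96 hours, 37 C in 5% CO2. Growth inhibition scored as decreased luciferase luminescence.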
NS1 function inh = blocks influenza NS1 protein function. Potency, µM (doses to about 46.1 µM). actives 0.4% (n = 270,000). AID 2326; also: actives are rising curves; nearly all actives have a fitted effect of over 50% in size
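Growth recovery, yeast-based: influenza A NS1 expressed in S. cerevisiae causes slow growth, and suppressors are detected by OD600. The parent strain without NS1 is used as positive control.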
Pf growth 48h = P. falciparum growth inhibition at 48 hours (one generation) | actives 5.9% (n = 310,000) | P. falciparum luciferase growth in erythrocytes, 48 h | Potency, µM (top dose mostly 28.7 µM), hits mostly inhibitors; active = well fitted inhibition curve with a large enough effect; inconclusive = small, poorly fitted or top-dose-only effect, or another doubt; inactive = no such curve, though single readings can be large or run the other way
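Here the parasites carry a stable luciferase gene and grow inside erythrocytes in Albumax-based RPMI medium with compound for one erythrocytic cycle. Activity is scored as loss of luminescent signal.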
Numbers stand for hits; – = inactive; ? = inconclusive; · = no result given; [ ] = another dose, or the depositor's remark. Unless noted, calls follow the shape of the full dose curve.

SMILES	SARS PLP yeast	RE007 growth inh	Pf growth 96h	NS1 function inh	Pf growth 48h
CC(=O)N1CCN(c2ccc([N+](=O)[O-])c(-n3nc(C)cc3C)c2)CC1	–	–	–	–	–
Cc1ncc([N+](=O)[O-])n1CCOC(=O)NC(NCc1ccccc1Cl)C(Cl)(Cl)Cl (configuration not stated)	–	–	?	–	?
Nn1c(SCC(=O)Nc2ccc(F)c(F)c2)nnc1C1CCCCC1	–	–	12µM	–	–
CCC1(C)Cc2ccccc2-c2nc(NCCCO)n(-c3ccccc3)c(=O)c21 (configuration not stated)	–	–	10µM	–	·
CCOC(=O)C1CCN(C(=O)c2cc(C(C)(C)C)nn2Cc2ccccc2)CC1	–	–	1.17µM	–	1.17µM
Cc1nonc1NC(=O)CSc1nc2c(C)cccc2cc1C#N	–	–	10µM	·	?
COc1ccc(NC(=O)CN(C)S(=O)(=O)c2ccc3c(c2)n(C)c(=O)c(=O)n3C)cc1	–	–	–	–	–
CCc1ccc(OCC(=O)Nc2ccc(S(=O)(=O)N3CCCC3)cc2)c(Br)c1	–	–	·	–	13µM
Cc1cc(O)c(C(C)C)cc1NC(=O)Nc1ccc([N+](=O)[O-])cc1	·	–	·	·	·
COc1ccc2cc([C@@H](C)C(=O)O)ccc2c1	·	–[18.4 µM]	–	·	–
Cc1ccc(-c2csc(NC(=O)c3ccc([N+](=O)[O-])o3)n2)cc1	–	–	2.6µM	–	13µM
N=c1c2c(n(Cc3ccc(Cl)c(Cl)c3)c3c1CCC3)CCCC2	–	–	–	–	0.15µM
COc1ccccc1P(=O)(Cc1ccccc1)c1ccccc1 (configuration not stated)	–	–	–	–	–[0.00184 µM]
CCn1cc(C(=O)NC(C)C23CC4CC(CC(C4)C2)C3)cn1 (configuration not stated)	–	–	5.2µM	–	?
Nc1ccc(-c2cc(-c3cccc(N)c3)nc(-c3ccccc3)n2)cc1	–	·	2.1µM	?	13µM
Oc1cc(Nc2ccc(N3CCCCC3)cc2)cc2cccnc12	–	·	0.093µM	·	0.1µM
CC(=O)c1ccc(OCCCC(=O)NCCc2ccc(C(F)(F)F)cc2)cc1	–	–	–	–	–
CCN(CC)C(=O)Cn1cc(C(=O)C(=O)Nc2ccc3c(c2)OCCO3)c2ccccc21	–	–	–	?	–
O=C(Nc1ccccc1)Nc1ccc(Br)cc1F	–	–	0.37µM	–	–
O=C1CC(N2CCN(c3ccccc3Cl)CC2)C(=O)N1c1ccc(F)cc1 (configuration not stated)	–	?	–	–	–
CC(=O)N1CCc2cc(S(=O)(=O)CCC(=O)Nc3ccc(Cl)cc3F)ccc21	–	–	?	–	–
O=C(Nc1nc(-c2ccccc2)cs1)c1ccccc1NS(=O)(=O)c1ccc(F)cc1	–	–	3.7µM	–	13.1µM
Cc1nc([N+](=O)[O-])c(SCC(N)=O)n1Cc1ccccc1	–	–	–	–	–
CCOc1ccc(NS(=O)(=O)c2cc(C(=O)N(CC)CC(=O)NCc3cccs3)ccc2C)cc1	–	–	?	·	–
CCOC(=O)CSc1nc2ccccc2c(=O)n1NC(=O)c1ccccc1	–	–	7.38µM	–	–
SMILES	SARS PLP yeast	RE007 growth inh	Pf growth 96h	NS1 function inh	Pf growth 48h
Cn1ccc2c(-c3ccc(C(C)(C)C)cc3)cc3c(c21)C1CCC3C1 (configuration not stated)	·	–	·	·	·
CC1(C(=O)NS(=O)(=O)c2ccc3ccccc3c2)CCN1C(=O)CC1CCCCC1 (configuration not stated)	·	–[18.4 µM]	·	·	·
COc1ccc(N2C(=O)CC(N(C)CCc3ccc(OC)c(OC)c3)C2=O)cc1 (configuration not stated)	–	22µM	–	–	9.3µM
CN(CC(=O)Nc1ccc(F)c(F)c1F)C(=O)CCN1C(=O)C2CCCCC2C1=O (configuration not stated)	–	–	–	·	–
CCC1Oc2ccc(C)cc2N(CC(=O)N(Cc2ccncc2)Cc2ccco2)C1=O (configuration not stated)	–	–	–	–	11.7µM
COc1ccc(N2CCN(C(CNC(=O)c3cccc(Cl)c3)c3cccnc3)CC2)cc1 (configuration not stated)	–	–	1.9µM	–	?
COC(=O)C(Cc1cccc(C)n1)(c1ccccc1)c1ccccc1	–	–	?	–	9.3µM
CCOc1ccc2nc(NC(=O)CSc3nc4c(c(=O)n(C)c(=O)n4C)n3C(C)C)sc2c1	–	–	11.7µM	–	–
Cc1ccc(NS(=O)(=O)c2csc(C(N)=O)c2)c(C)c1	–	–	4.15µM	–	7.38µM
CC1CC(C)CN(S(=O)(=O)c2ccc3c(c2)CC(=O)N3)C1 (configuration not stated)	–	–	?	·	?
CCOC(=O)C1CC(CN2C(=O)c3ccccc3C2=O)OC1=O (configuration not stated)	·	–	·	·	·
CC1Cc2ccccc2N1C(=O)CSc1ccccc1 (configuration not stated)	–	–	?	–	–
COc1ccc(NC(=O)NC23CC4(C)CC(C)(CC(C)(C4)C2)C3)cc1OC	–	–	?	–	2.6µM
O=S1(=O)C=C(Sc2nnc(-c3ccccc3)o2)c2ccccc21	–	10µM	–	–	3.7µM
COc1ccc(N(C)S(=O)(=O)c2cccc(C(=O)Nc3cccc(C(=O)NC4CC4)c3)c2)cc1	–	–	14.7µM	·	5.22µM
COc1ccc(Br)cc1C(C[N+](=O)[O-])c1c(N)n(C)c(=O)n(C)c1=O (configuration not stated)	–	10µM	?	–	3.7µM
N#Cc1ccccc1NC(=O)COC(=O)CSc1nc2ccccc2o1	–	–	1µM	–	–
COC(=O)c1c(C)n(-c2ccccc2)c2ccc(O)cc12	–	–	·	–	?
N#CC(c1ccc(Cl)cc1)c1c(Cl)cc(-n2ncc(=O)[nH]c2=O)cc1Cl (configuration not stated)	·	·	–	·	?
CSc1nc(-c2ccccc2)nn1C(=O)c1ccc(Cl)cc1	–	–	?	–	–
CCN(Cc1nc2ccccc2c(=O)[nH]1)C(=O)COc1ccccc1-c1ccccc1	–[6.58 µM]	–	9.3µM	·	13µM
COc1cccc(CNC(=O)c2ccc(C)c(S(=O)(=O)N3CCCCC3)c2)c1	–	–	?	·	?
O=c1c(O)c(-c2ccccc2)oc2ccccc12	·	–	·	·	·
O=C(C[n+]1cc(-c2ccc(F)cc2)n2c1CCC2)OCc1ccccc1	–	–	–	–	–
CCOC(=O)c1ccc(N2C(=O)[C@@H](c3ccccc3)[C@H]2c2ccccc2)cc1	–	–	?	·	10.4µM
